This passage reports inhibition results from PubChem BioAssay.

Several values for one entry are separate records, joined by “and”; a condition that tells them apart may be missing. Identical values can stand only once. Values without a mark were called inactive. Activity calls are given as the source filed them. Unless noted, no stated cut-off is given here; in the data, active means inhibition above about 30%; inactive means the rest.

Chain of Nuclear receptor coactivator 3 (Homo sapiens) (Q9Y6Q9 whole entry, looked up, the tested form may be a part): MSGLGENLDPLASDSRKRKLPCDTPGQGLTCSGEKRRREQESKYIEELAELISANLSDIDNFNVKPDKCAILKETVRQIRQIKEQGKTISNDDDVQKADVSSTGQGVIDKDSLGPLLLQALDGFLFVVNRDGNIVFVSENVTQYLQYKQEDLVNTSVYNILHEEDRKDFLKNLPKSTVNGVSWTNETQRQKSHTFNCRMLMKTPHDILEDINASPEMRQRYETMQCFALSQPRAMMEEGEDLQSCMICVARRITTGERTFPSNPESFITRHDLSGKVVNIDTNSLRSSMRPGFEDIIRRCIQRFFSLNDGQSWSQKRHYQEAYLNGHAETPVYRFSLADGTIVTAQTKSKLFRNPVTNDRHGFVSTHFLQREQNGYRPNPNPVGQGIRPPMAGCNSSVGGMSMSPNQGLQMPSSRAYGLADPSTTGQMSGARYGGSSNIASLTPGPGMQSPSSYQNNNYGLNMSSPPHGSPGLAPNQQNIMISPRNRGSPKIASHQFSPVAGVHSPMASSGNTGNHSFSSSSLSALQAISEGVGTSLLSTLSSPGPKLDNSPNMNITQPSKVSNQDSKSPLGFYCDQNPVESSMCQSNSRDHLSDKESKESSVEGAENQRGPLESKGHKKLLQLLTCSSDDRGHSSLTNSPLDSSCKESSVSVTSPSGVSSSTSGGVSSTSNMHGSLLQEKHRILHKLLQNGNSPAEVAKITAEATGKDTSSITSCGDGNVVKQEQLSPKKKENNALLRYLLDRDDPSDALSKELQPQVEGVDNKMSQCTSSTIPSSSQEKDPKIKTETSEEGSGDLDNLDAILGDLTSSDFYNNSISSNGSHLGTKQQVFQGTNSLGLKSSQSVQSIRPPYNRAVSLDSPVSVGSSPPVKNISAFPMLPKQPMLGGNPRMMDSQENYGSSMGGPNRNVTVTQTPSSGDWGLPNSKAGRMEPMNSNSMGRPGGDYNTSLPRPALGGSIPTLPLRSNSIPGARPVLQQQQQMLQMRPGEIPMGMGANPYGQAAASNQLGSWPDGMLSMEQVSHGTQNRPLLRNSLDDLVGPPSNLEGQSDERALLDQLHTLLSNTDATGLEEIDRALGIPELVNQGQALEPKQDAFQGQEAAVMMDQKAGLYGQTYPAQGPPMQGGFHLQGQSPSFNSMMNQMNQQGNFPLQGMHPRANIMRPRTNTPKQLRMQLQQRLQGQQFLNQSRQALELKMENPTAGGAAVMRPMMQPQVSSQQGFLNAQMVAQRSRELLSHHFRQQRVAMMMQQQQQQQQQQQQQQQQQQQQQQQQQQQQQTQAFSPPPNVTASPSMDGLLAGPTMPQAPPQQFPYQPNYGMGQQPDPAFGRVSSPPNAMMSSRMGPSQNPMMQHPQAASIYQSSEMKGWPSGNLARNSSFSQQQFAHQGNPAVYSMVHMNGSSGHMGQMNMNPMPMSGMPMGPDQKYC

The first assay concerns the target Nuclear receptor coactivator 3 (Homo sapiens) (UniProt Q9Y6Q9). The experiment in a line: NCOA3 GAL4-fusion reporter inhibition – cell-based, luminescence, quadruplicate, confirmation (AID 588792;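 active means mean inhibition over 43.08%, the solvent-only control mean plus 3 SD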;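 further: 0% = DMSO treated cells and 100% = gossypol at 36 µM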). The settings on record: HEK293 GAL4-SRC3 luciferase reporter, at 3.6 µM, stronger effect = higher value.
As a reminder, the inhibition is the change of the read-out against control, counted positive when it falls. As to `C=CS(=O)(=O)N(Cc1ccccc1Br)[C@H](CO)Cc1ccccc1`, the inhibition is 24.3%.
Still for that read-out and setting: as for `CCCCCc1ccc(OCCCC[n+]2cccc(C)c2)c(CCCCC)c1`, the figure is 17.4%; as for `Cc1cc(C)cc(NC(=O)c2ccc([N+](=O)[O-])o2)c1`, 22.4%.
Consider `CCN1/C(=C\c2ccc3cc(C)ccc3[n+]2CC)Sc2cc(C)c(C)cc21`, for which the inhibition is 34.9%.
For `CCOc1ccc(-c2c[n+]3c(n2-c2ccccc2)CCCCC3)cc1`, the inhibition was 28.4%.
Still for that read-out and setting: next, `COc1ccc(OC)c(NC(=O)c2nnn(Cc3ccccc3C)c2N)c1`: 4.83%; `CC1(C)CC[C@]2(C(=O)n3ccnc3)CC[C@]3(C)[C@H](C(=O)C=C4[C@@]5(C)C=C(C#N)C(=O)C(C)(C)[C@@H]5CC[C@]43C)[C@@H]2C1`: 93.8% (active); `Brc1ccc(C2=Nn3c(nnc3-c3n[nH]c4c3CCC4)SC2)cc1`: 26%.
Same read-out and setting: as for `O=C(N/N=C\c1ccc([N+](=O)[O-])s1)c1cncc(Br)c1`, the figure is 32.5%; as for `CC(=NNC(=S)N1CCCC1)c1ccccn1`, 54.1% (active); as for `c1ccc(-c2csc3ncnc(NCC4COc5ccccc5O4)c23)cc1` (stereo not given), 8.5%.
On the same count and under the same terms, as for `COc1ccc(-c2n(Cc3ccccc3)c3ccccc3[n+]2Cc2ccccc2)cc1`, the figure is 64% (active); as for `C=CCC1(CC=C)CCCN1C(=O)c1cc(COc2ccc(-n3cncn3)cc2)on1`, 5.51%; as for `O=C(OC12CC3CC(CC(C3)C1)C2)c1ccc(NCc2cc(O)ccc2O)cc1`, 89.3% (active).
In the case of `CC(=O)Nc1ccc(-c2csc(NC(=O)Nc3ccccc3)n2)cc1`, the inhibition is 4.6%.
Same read-out and setting: as for `COc1ccc(-c2cn(-c3ccccc3)c3[n+]2CCS3)cc1`, the figure is 15.7%; as for `O=C(Nc1sc2c(c1C(=O)O)CCCCC2)c1ccccc1`, -1.12%.
In the case of `Cn1nccc1C(=O)NC1CCCc2c1cnn2-c1ccc(C(C)(C)C)cc1` (stereo not given), the inhibition was 15%.
As to `C#CC(=O)N(c1ccc(OC)c(OC)c1)C(C(=O)NC1CCCC1)c1cccs1` (stereo not given), the inhibition was 25.2%.
Regarding `c1ccc(C[n+]2cccc3c4ccccc4ccc32)cc1`, the inhibition is 32.6%.
The same measure, in the same setting: as for `CCN(CC)c1ccc(/C=N/NC(=O)c2cccc(S(=O)(=O)N3CCOCC3)c2)c(O)c1`, the figure is 60% (active); as for `C[C@H]1CCC/C=C/[C@@H]2C[C@H](O)C[C@H]2[C@H](O)[C@H](S(=O)c2ccc(O)cc2)CC(=O)O1` (stereo not given in full), 71.7% (active).
On the same count and under the same terms, as for `O=c1oc2ccccc2cc1-c1cn(-c2ccccc2)c(=S)[nH]1`, the figure is 11%; as for `Cc1cc(C)c[n+](C(C)C(=O)c2ccc(-c3ccccc3)cc2)c1` (stereo not given), 16.9%.
Regarding `c1ccc(CCNc2nc(-c3ccccn3)nc3ccccc23)cc1`, the inhibition was 22.7%.
Still for that read-out and setting: next, `Clc1cccc(CNc2ccn3nc(-c4ccc(OCc5ccccc5)cc4)cc3n2)c1`: -4.23%.
Same read-out and setting: as for `CCOC(=O)c1c2c(n(-c3ccc(OC)cc3)c1C)C(=O)C(=O)c1ccccc1-2`, the figure is 45.9% (active).
Still for that read-out and setting: next, `Cc1ccc2c(c1C)-c1c(ccc(C)c1C)C(=O)C2=O`: 58% (active); `COc1ccc(-c2c[n+](CC(=O)OC3CC(C)CCC3C(C)C)c3n2CCC3)cc1` (stereo not given): 22.9%; `CCc1ccc(N(CC)c2ncnc3nc[nH]c23)cc1`: 50.1% (active).
Take `CCOC(=O)c1sc(N(Cc2ccccc2)C(=O)COC(=O)c2ccc(O)cc2)nc1C`: the inhibition is 69.3% (active).
Still for that read-out and setting: as for `CCC(C)Nc1nc(-c2ccccn2)nc2ccccc12` (stereo not given), the figure is 3.88%.
Take `Cc1sc(NC(=O)c2ccco2)c(C(c2cccnc2)N2CCN(c3ccc(F)cc3)CC2)c1C` (stereo not given): the inhibition was 19.5%.
For `Cc1ccnc(NC(=O)CCCOc2cc(=O)n(C)c3ccccc23)c1`, the inhibition is 3.13% and 25%.
Turning to `CCOc1cc(/C=C2\CCC/C(=C\c3cc(Cl)c(O)c(OCC)c3)C2=O)cc(Cl)c1O`, the inhibition is 43.9% (active).
On the same count and under the same terms, next, `COc1cc(SC)ccc1C(=O)Nc1nc(C)cs1`: 15.6%; `CCCOc1ccc(Br)cc1CSC(=N)N`: 17.9%.
On to `CC(C)(C)c1ccc(C2CC2C(=O)N/N=C\c2ccc[nH]2)cc1` (stereo not given), for which the inhibition was 39.8%.
On the same count and under the same terms, next, `CCC1C/C(=C\c2cccnc2)C(=O)/C(=C/c2cccnc2)C1` (stereo not given): 15.6%.
Take `CC(C)(C)Nc1nc(-c2ccccn2)nc2ccccc12`: the inhibition is 35%.

For a further assay, the system named is transactivating tegument protein VP16 (Human herpesvirus 1), Gal4-VP16 luciferase reporter. The experiment in a line: repression of VP16-driven luciferase reporter – cell-based, luminescence, high throughput, counter-screen for SRC3 inhibitor project (AID 588794). The settings on record: mammalian cells, at 3.6 µM, stronger effect = higher value. In general terms: A reporter such as luciferase makes a cellular process visible.
As to `C=CS(=O)(=O)N(Cc1ccccc1Br)[C@H](CO)Cc1ccccc1`, the inhibition is 0.02%.
The same measure, in the same setting: as for `CCCCCc1ccc(OCCCC[n+]2cccc(C)c2)c(CCCCC)c1`, the figure is 39% (active); as for `Cc1cc(C)cc(NC(=O)c2ccc([N+](=O)[O-])o2)c1`, 2.31%; as for `CCN1/C(=C\c2ccc3cc(C)ccc3[n+]2CC)Sc2cc(C)c(C)cc21`, 57.5% (active).
As to `CCOc1ccc(-c2c[n+]3c(n2-c2ccccc2)CCCCC3)cc1`, the inhibition was 43.8% (active).
Turning to `COc1ccc(OC)c(NC(=O)c2nnn(Cc3ccccc3C)c2N)c1`, the inhibition was 29.9% (active).
Same read-out and setting: next, `CC1(C)CC[C@]2(C(=O)n3ccnc3)CC[C@]3(C)[C@H](C(=O)C=C4[C@@]5(C)C=C(C#N)C(=O)C(C)(C)[C@@H]5CC[C@]43C)[C@@H]2C1`: 82% (active); `Brc1ccc(C2=Nn3c(nnc3-c3n[nH]c4c3CCC4)SC2)cc1`: -11.4%; `O=C(N/N=C\c1ccc([N+](=O)[O-])s1)c1cncc(Br)c1`: 22.9%.
Same read-out and setting: as for `CC(=NNC(=S)N1CCCC1)c1ccccn1`, the figure is 64.5% (active); as for `c1ccc(-c2csc3ncnc(NCC4COc5ccccc5O4)c23)cc1` (stereo not given), 53% (active); as for `COc1ccc(-c2n(Cc3ccccc3)c3ccccc3[n+]2Cc2ccccc2)cc1`, 66.2% (active).
Same read-out and setting: next, `C=CCC1(CC=C)CCCN1C(=O)c1cc(COc2ccc(-n3cncn3)cc2)on1`: 30.2% (active).
`O=C(OC12CC3CC(CC(C3)C1)C2)c1ccc(NCc2cc(O)ccc2O)cc1`: the inhibition was 59.6% (active).
Take `CC(=O)Nc1ccc(-c2csc(NC(=O)Nc3ccccc3)n2)cc1`: the inhibition is -0.97%.
The same measure, in the same setting: as for `COc1ccc(-c2cn(-c3ccccc3)c3[n+]2CCS3)cc1`, the figure is 35.4% (active).
Same read-out and setting: next, `O=C(Nc1sc2c(c1C(=O)O)CCCCC2)c1ccccc1`: 24.2%; `Cn1nccc1C(=O)NC1CCCc2c1cnn2-c1ccc(C(C)(C)C)cc1` (stereo not given): 49.3% (active).
Still for that read-out and setting: as for `C#CC(=O)N(c1ccc(OC)c(OC)c1)C(C(=O)NC1CCCC1)c1cccs1` (stereo not given), the figure is -2.4%.
For the compound `c1ccc(C[n+]2cccc3c4ccccc4ccc32)cc1`, the inhibition is 54.8% (active).
On the same count and under the same terms, as for `CCN(CC)c1ccc(/C=N/NC(=O)c2cccc(S(=O)(=O)N3CCOCC3)c2)c(O)c1`, the figure is 61.7% (active); as for `C[C@H]1CCC/C=C/[C@@H]2C[C@H](O)C[C@H]2[C@H](O)[C@H](S(=O)c2ccc(O)cc2)CC(=O)O1` (stereo not given in full), 77.6% (active).
Regarding `O=c1oc2ccccc2cc1-c1cn(-c2ccccc2)c(=S)[nH]1`, the inhibition is 23.1%.
Still for that read-out and setting: as for `Cc1cc(C)c[n+](C(C)C(=O)c2ccc(-c3ccccc3)cc2)c1` (stereo not given), the figure is 40.2% (active); as for `c1ccc(CCNc2nc(-c3ccccn3)nc3ccccc23)cc1`, 41% (active).
Take `Clc1cccc(CNc2ccn3nc(-c4ccc(OCc5ccccc5)cc4)cc3n2)c1`: the inhibition is 35.7% (active).
Same read-out and setting: next, `CCOC(=O)c1c2c(n(-c3ccc(OC)cc3)c1C)C(=O)C(=O)c1ccccc1-2`: 33.8% (active).
Consider `Cc1ccc2c(c1C)-c1c(ccc(C)c1C)C(=O)C2=O`, for which the inhibition is 34.3% (active).
Take `COc1ccc(-c2c[n+](CC(=O)OC3CC(C)CCC3C(C)C)c3n2CCC3)cc1` (stereo not given): the inhibition is 42.1% (active).
The same measure, in the same setting: next, `CCc1ccc(N(CC)c2ncnc3nc[nH]c23)cc1`: 33% (active); `CCOC(=O)c1sc(N(Cc2ccccc2)C(=O)COC(=O)c2ccc(O)cc2)nc1C`: 37.4% (active).
On the same count and under the same terms, next, `CCC(C)Nc1nc(-c2ccccn2)nc2ccccc12` (stereo not given): 11.9%.
On to `Cc1sc(NC(=O)c2ccco2)c(C(c2cccnc2)N2CCN(c3ccc(F)cc3)CC2)c1C` (stereo not given), for which the inhibition was 31.9% (active).
The same measure, in the same setting: as for `Cc1ccnc(NC(=O)CCCOc2cc(=O)n(C)c3ccccc23)c1`, the figure is -1.88% and -14.4%.
The same measure, in the same setting: next, `CCOc1cc(/C=C2\CCC/C(=C\c3cc(Cl)c(O)c(OCC)c3)C2=O)cc(Cl)c1O`: 21.8%; `COc1cc(SC)ccc1C(=O)Nc1nc(C)cs1`: 15.1%; `CCCOc1ccc(Br)cc1CSC(=N)N`: 33.3% (active).
On the same count and under the same terms, next, `CC(C)(C)c1ccc(C2CC2C(=O)N/N=C\c2ccc[nH]2)cc1` (stereo not given): 81.5% (active); `CCC1C/C(=C\c2cccnc2)C(=O)/C(=C/c2cccnc2)C1` (stereo not given): 78.6% (active).
For the compound `CC(C)(C)Nc1nc(-c2ccccn2)nc2ccccc12`, the inhibition was 43.1% (active).
